Experimental data: the supplement of paper PMC7380943
± gives the standard deviation of the averaged measurements.

Legend:
[1] = test system: CLZ3 (HCA2 human fibroblast dual HR-NHEJ reporter); assay: NHEJ repair efficiency (GFP+ cells) relative to control (log10 fold); higher = more non-homologous end joining; conditions: 5 µM; doxycycline 0.5 ug/mL
[2] = test system: CLZ3 (HCA2 human fibroblast dual HR-NHEJ reporter); assay: HR repair efficiency (tdTomato+ cells) relative to control (log10 fold); higher = more homologous recombination; conditions: 5 µM; doxycycline 0.5 ug/mL
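For HR repair efficiency (tdTomato+ cells) relative to control in this document: compound given one day before doxycycline, which switches on I-SceI endonuclease expression to create double-strand breaks within the integrated reporter.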
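For NHEJ repair efficiency (GFP+ cells) relative to control in this document: compound given one day ahead of doxycycline, which switches on I-SceI endonuclease to cut the chromosomally integrated reporter and create DSBs.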

SMILES	NHEJ repair efficiency (log10) [1]	HR repair efficiency (log10) [2]
COc1c(O)cc2oc(-c3ccccc3)cc(=O)c2c1O [Oroxylin A]	0.0844	0.0534
CC1(C)CC[C@]2(C(=O)O[C@@H]3O[C@H](CO[C@@H]4O[C@H](CO)[C@@H](O)[C@H](O)[C@H]4O)[C@@H](O)[C@H](O)[C@H]3O)CC[C@]3(C)C(=CC[C@@H]4[C@@]5(C)CC[C@H](O[C@@H]6OC[C@H](O)[C@H](O)[C@H]6O)[C@@](C)(CO)[C@@H]5CC[C@]43C)[C@@H]2C1 [Akebiasaponin D]	0.328	-0.29
COc1cc(-c2cc(=O)c3c(O)c(OC)c(O)cc3o2)ccc1O [Jaceosidin]	-0.028	-0.105
COc1cc(C=O)ccc1O [Vanillin]	-0.132	-0.154
CCCCC[C@H](O)CC(=O)CCc1ccc(O)c(OC)c1 [6-Gingerol]	-0.0809	0.0839
O=C(O)/C=C/c1ccc(O)c(O)c1 [Caffeic Acid]	0.0711	0.156
COc1c(O[C@@H]2O[C@H](CO)[C@@H](O)[C@H](O)[C@H]2O)cc2oc(-c3ccc(O)cc3)cc(=O)c2c1O [Homoplantaginin]	0.0189 ± 0.062	0.0763 ± 0.07
C=C1C(=O)[C@@]23CC[C@@H]4C(C)(C)[C@H](O)CC[C@@]4(C)[C@@H]2[C@@H](O)C[C@@H]1C3 [Tenuifolin A]	-0.0342	-0.13
O=c1cc(-c2ccccc2)oc2cc(O)c(O)c(O)c12 [Baicalein]	0.203	0.17
O=C(O)/C=C/c1ccc(O)c(O)c1 [Caffeic acid]	0.0395	0.0424
COc1cc(C(=O)O)cc(OC)c1O [Syringic acid]	-0.0271	-0.177
O=c1c(O)c(-c2cc(O)c(O)c(O)c2)oc2cc(O)cc(O)c12 [Myricetin]	0.0547	0.02
CCC/C=C1\OC(=O)C2=C1CCC1C3C=C4C(=O)O/C(=C\CCC)C4(CC3)C21 (stereo not given) [Levistilide A]	-0.106	0.0314
O=C(/C=C/c1ccc(O)c(O)c1)O[C@@H](C(=O)O)[C@@H](O)C(=O)O [Caftaric Acid]	-0.0695	-0.0835
CC(/C=C/C=C(\C)C(=O)O[C@@H]1O[C@H](CO[C@@H]2O[C@H](CO)[C@@H](O)[C@H](O)[C@H]2O)[C@@H](O)[C@H](O)[C@H]1O)=C\C=C\C=C(C)\C=C\C=C(/C)C(=O)O[C@@H]1O[C@H](CO[C@@H]2O[C@H](CO)[C@@H](O)[C@H](O)[C@H]2O)[C@@H](O)[C@H](O)[C@H]1O [Crocin]	-0.0374	0.0109
OCc1ccccc1O[C@@H]1O[C@H](CO)[C@@H](O)[C@H](O)[C@H]1O [Salicoside]	-0.0463	0.251
NC(=O)c1cccnc1 [Nicotinamide]	0.139	0.186
CC(C)=CCC[C@](C)(O[C@@H]1O[C@H](CO)[C@@H](O)[C@H](O)[C@H]1O)[C@H]1CC[C@]2(C)[C@@H]1[C@H](O)C[C@@H]1[C@@]3(C)CC[C@H](O)C(C)(C)[C@@H]3[C@@H](O[C@@H]3O[C@H](CO)[C@@H](O)[C@H](O)[C@H]3O[C@@H]3O[C@@H](C)[C@H](O)[C@@H](O)[C@H]3O)C[C@]12C [Ginsenoside Re]	-0.152	-0.0179
COc1ccc(/C=C/c2cc(O)cc(O[C@@H]3O[C@H](CO)[C@@H](O)[C@H](O)[C@H]3O)c2)cc1O [Rhapontin]	0.134	0.0931
COc1ccc2ccc(=O)oc2c1CC=C(C)C [Osthole]	0.0815	-0.0645
CC(C)=CC[C@H](O)/C(C)=C/CO[C@@H]1O[C@H](CO)[C@@H](O)[C@H](O)[C@H]1O [Rosiridin]	0.096	0.104
C/C=C(/C)C(=O)O[C@H]1c2cc(OC)c(OC)c(OC)c2-c2c(cc3c(c2OC)OCO3)C[C@H](C)[C@]1(C)O [Wuweizi Ester B]	-0.108	0.0267
COc1c2c(cc3c1-c1c(cc4c(c1OC)OCO4)C[C@H](C)[C@H](C)C3)OCO2 [Schisandrin C]	-0.137	0.0438
C[C@H](CC[C@@]1(O)O[C@H]2C[C@H]3[C@@H]4CC=C5C[C@@H](O[C@@H]6O[C@H](CO)[C@@H](O[C@@H]7O[C@@H](C)[C@H](O)[C@@H](O)[C@H]7O)[C@H](O)[C@H]6O[C@@H]6O[C@@H](C)[C@H](O)[C@@H](O)[C@H]6O)CC[C@]5(C)[C@H]4CC[C@]3(C)[C@H]2[C@@H]1C)CO[C@@H]1O[C@H](CO)[C@@H](O)[C@H](O)[C@H]1O [Protodioscin]	-0.00725	-0.042
OCC1=C[C@@H](O)[C@]2(O[C@@H]3O[C@H](CO)[C@@H](O)[C@H](O)[C@H]3O)C=CO[C@@H](O[C@@H]3O[C@H](CO)[C@@H](O)[C@H](O)[C@H]3O)[C@H]12 [Melittoside]	-0.134	0.096
